Test results reported in the supplement of paper PMC3842684.

System: P. falciparum NF54-pfs16-GFP early (I-III) stage gametocytes
Assay: relative % inhibition of viable gametocyte number; higher = more gametocytocidal
Settings: 5 µM; stage: early (I-III) gametocyte; incubation 72 h
Method in brief: (§1)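 In 384-well poly-D-lysine imaging plates, NF54 pfs16-GFP gametocytes (magnet-isolated, early I/IIa on day 2 or late on day 8; 10% parasitaemia, 0.1% haematocrit) received compound in duplicate at 5 or 0.5 µM. Plates stood 72 h at 37°C in 5% CO2 and 5% O2, then overnight with MitoTracker Red before confocal imaging, where elongated GFP objects with MitoTracker signal above cut-off counted as viable. Relative inhibition was calculated against vehicle and positive-control wells on the same plate.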

Structure (SMILES) | relative % inhibition [%]
Cc1cc(Nc2ccc(Cl)cc2)n2nc(C(F)(F)F)nc2n1 | -6.02
OC(CNC1CCCCC1)Cn1c2ccc(I)cc2c2cc(I)ccc21 (stereo not given) | 95.2
COc1ccc(N2CCN(C(CNC(=O)CC(C)(C)C)c3ccc4c(c3)OCO4)CC2)cc1 (stereo not given) | 24.4
O=C(Nc1ccc(-c2nc3cc(NC(=O)c4ccc(Cl)cc4)ccc3[nH]2)cc1)c1ccc(Cl)cc1 | 48.5
CN1CCN(c2c3c(c(C#N)c4nc5ccccc5n24)CCC3)CC1 | -26.5
Cc1cc(NC(=O)c2cccc(C(F)(F)F)c2)n(-c2nc(-c3ccc4c(c3)OCO4)cs2)n1 | -25.9
C=C(C)CCC(C)N1CCC(N2CCC(C(=O)NCCc3ccccc3)CC2)CC1 (stereo not given) | 49.4
Cc1ccc(-c2cc(C(=O)Nc3ccc(S(=O)(=O)N4CCCCC4)cc3)[nH]n2)c(O)c1 | 51
COCCN(C(=O)Cc1cccs1)C(C(=O)NCc1ccc(OC)cc1)c1ccc(C(C)C)cc1 (stereo not given) | 5.52

System: P. falciparum NF54-pfs16-GFP late (IV-V) stage gametocytes
Assay: as above
Settings: 0.5 µM; stage: late (IV-V) gametocyte; incubation 72 h
Method in brief: as §1

Structure (SMILES) | relative % inhibition [%]
COc1ccc(Nc2nc(NCc3ccccc3)c3ccccc3n2)cc1 | 81.6
CCOc1cc2c(cc1OCC)C(c1cc(Cl)c(O)c(OCC)c1)NCC2 (stereo not given) | 29.4
CN(C)c1ccc(-c2nc3cc(N)ccc3[nH]2)cc1 | -13.1
COc1ccc(CCN2C(=O)c3[nH]nc(-c4cc(Cl)c(C)cc4O)c3C2c2ccccc2F)cc1 (stereo not given) | 30.2
N=c1c2ccccc2nnn1-c1cccc(C(F)(F)F)c1 | 14.7
CC(=O)c1ccc(NC(=O)CSc2nc(-c3ccccc3Cl)ns2)cc1 | 22.2
Cc1ccc(C)c(Cn2c(N3CCC(C(=O)NCc4cccs4)CC3)nc3ccccc32)c1 | 6.18
CCN(CC)CCNc1ncnc2c1[nH]c1ccc(Br)cc12 | 12.4
C[n+]1c2ccccc2nc2ccc(NCCO)cc21 | 13.2
O=C(Nc1ccc(N2CCN(Cc3ccccc3)CC2)cc1)c1cccs1 | 6.6
Cc1cccc(-n2ncc3c(=O)[nH]c(-n4nc(C)cc4NC(=O)c4cc5ccccc5o4)nc32)c1 | 100
COc1cc(-c2nc(-c3ccccc3)c(-c3ccccc3)[nH]2)cc(OC)c1O | -17
CCOc1ccccc1CN1CCc2nc3cc(C(C)(C)C)nn3c(O)c2C1 | 66.3
CCN(CC)CCNc1ccnc2cc3ccccc3cc12 | 25.4
CCCCC(O)(c1ccc(Cl)cc1)C(CN1CCOCC1)c1ccc(Cl)cc1 (stereo not given) | -3.8
c1ccc(-c2ccc(-c3nc4ccccc4[nH]3)cc2)cc1 | 15.9
CC1CN(C(=O)c2sc3ccccc3c2Cl)CC(C)O1 (stereo not given) | 6.08
CC(C)(C)CC(C)(C)NCC(O)COc1ccc(Cl)cc1Cl (stereo not given) | 90.2
O=C(NCC(c1ccsc1)N1CCCCCC1)c1ccc(C(F)(F)F)cc1 (stereo not given) | -0.775

Structure (SMILES) | relative % inhibition [%]
COc1cc(C(=O)Nc2nc3c(cc4c5c(cccc53)CC4)s2)cc(OC)c1OC | 12.4
O=C(NCc1ccco1)C1CCN(S(=O)(=O)c2ccc(Cl)cc2)CC1 | 18.1
CCOC(=O)c1c(NC(=O)c2ccccc2)sc2c(O)c(CN(CC)CC)ccc12 | 64.2
CCOc1ccc(C=Cc2nc(=O)c3ccccc3o2)cc1 | 22.3
COc1ccc(C2N(C)c3ccccc3N2C)cc1 | 17.9
CCOc1ccc2nc(C)cc(Nc3ccc(N(C)C)cc3)c2c1 | -6.75
Cc1ccc(Nc2nc(N)c3ccccc3n2)cc1Cl | 22.5
CC(=O)c1sc(NC(=O)Nc2ccc(C)cc2C)nc1C | -2.19
CCc1c(C)c(=N)c2ccccc2n1C | -17.1
Cc1ccc(Cn2c(N3CCC(C(=O)NCc4cccs4)CC3)nc3ccccc32)cc1 | 5.62
Cc1cc(Nc2ccc(Cl)cc2)n2nc(C(F)(F)F)nc2n1 | 7.36
OC(CNC1CCCCC1)Cn1c2ccc(I)cc2c2cc(I)ccc21 (stereo not given) | 84.7
COc1ccc(N2CCN(C(CNC(=O)CC(C)(C)C)c3ccc4c(c3)OCO4)CC2)cc1 (stereo not given) | 42.2
O=C(Nc1ccc(-c2nc3cc(NC(=O)c4ccc(Cl)cc4)ccc3[nH]2)cc1)c1ccc(Cl)cc1 | -5.09
CN1CCN(c2c3c(c(C#N)c4nc5ccccc5n24)CCC3)CC1 | -1.94
Cc1cc(NC(=O)c2cccc(C(F)(F)F)c2)n(-c2nc(-c3ccc4c(c3)OCO4)cs2)n1 | 18.8
C=C(C)CCC(C)N1CCC(N2CCC(C(=O)NCCc3ccccc3)CC2)CC1 (stereo not given) | -12.5
Cc1ccc(-c2cc(C(=O)Nc3ccc(S(=O)(=O)N4CCCCC4)cc3)[nH]n2)c(O)c1 | -1.52
COCCN(C(=O)Cc1cccs1)C(C(=O)NCc1ccc(OC)cc1)c1ccc(C(C)C)cc1 (stereo not given) | 13.7

Same assay, conditions: 5 µM; stage: late (IV-V) gametocyte; incubation 72 h

Structure (SMILES) | relative % inhibition [%]
COc1ccc(Nc2nc(NCc3ccccc3)c3ccccc3n2)cc1 | 107
CCOc1cc2c(cc1OCC)C(c1cc(Cl)c(O)c(OCC)c1)NCC2 (stereo not given) | 18.2
CN(C)c1ccc(-c2nc3cc(N)ccc3[nH]2)cc1 | -10.8
COc1ccc(CCN2C(=O)c3[nH]nc(-c4cc(Cl)c(C)cc4O)c3C2c2ccccc2F)cc1 (stereo not given) | 51.9
N=c1c2ccccc2nnn1-c1cccc(C(F)(F)F)c1 | 46.2
CC(=O)c1ccc(NC(=O)CSc2nc(-c3ccccc3Cl)ns2)cc1 | 5.88
Cc1ccc(C)c(Cn2c(N3CCC(C(=O)NCc4cccs4)CC3)nc3ccccc32)c1 | 31.6
CCN(CC)CCNc1ncnc2c1[nH]c1ccc(Br)cc12 | 27.1
C[n+]1c2ccccc2nc2ccc(NCCO)cc21 | 4.26
O=C(Nc1ccc(N2CCN(Cc3ccccc3)CC2)cc1)c1cccs1 | 16.2
Cc1cccc(-n2ncc3c(=O)[nH]c(-n4nc(C)cc4NC(=O)c4cc5ccccc5o4)nc32)c1 | 102
COc1cc(-c2nc(-c3ccccc3)c(-c3ccccc3)[nH]2)cc(OC)c1O | 2.98
CCOc1ccccc1CN1CCc2nc3cc(C(C)(C)C)nn3c(O)c2C1 | 76.6
CCN(CC)CCNc1ccnc2cc3ccccc3cc12 | 43.7
CCCCC(O)(c1ccc(Cl)cc1)C(CN1CCOCC1)c1ccc(Cl)cc1 (stereo not given) | 40.8
c1ccc(-c2ccc(-c3nc4ccccc4[nH]3)cc2)cc1 | 5.71
CC1CN(C(=O)c2sc3ccccc3c2Cl)CC(C)O1 (stereo not given) | -5.12
CC(C)(C)CC(C)(C)NCC(O)COc1ccc(Cl)cc1Cl (stereo not given) | 114
O=C(NCC(c1ccsc1)N1CCCCCC1)c1ccc(C(F)(F)F)cc1 (stereo not given) | 5.04

Structure (SMILES) | relative % inhibition [%]
COc1cc(C(=O)Nc2nc3c(cc4c5c(cccc53)CC4)s2)cc(OC)c1OC | 5.43
O=C(NCc1ccco1)C1CCN(S(=O)(=O)c2ccc(Cl)cc2)CC1 | 50
CCOC(=O)c1c(NC(=O)c2ccccc2)sc2c(O)c(CN(CC)CC)ccc12 | 89.6
CCOc1ccc(C=Cc2nc(=O)c3ccccc3o2)cc1 | 21.6
COc1ccc(C2N(C)c3ccccc3N2C)cc1 | -2.47
CCOc1ccc2nc(C)cc(Nc3ccc(N(C)C)cc3)c2c1 | -10.3
Cc1ccc(Nc2nc(N)c3ccccc3n2)cc1Cl | 38.4
CC(=O)c1sc(NC(=O)Nc2ccc(C)cc2C)nc1C | -29.6
CCc1c(C)c(=N)c2ccccc2n1C | -7.51
Cc1ccc(Cn2c(N3CCC(C(=O)NCc4cccs4)CC3)nc3ccccc32)cc1 | 23.8
Cc1cc(Nc2ccc(Cl)cc2)n2nc(C(F)(F)F)nc2n1 | -10.1
OC(CNC1CCCCC1)Cn1c2ccc(I)cc2c2cc(I)ccc21 (stereo not given) | 98.5
COc1ccc(N2CCN(C(CNC(=O)CC(C)(C)C)c3ccc4c(c3)OCO4)CC2)cc1 (stereo not given) | 25.6
O=C(Nc1ccc(-c2nc3cc(NC(=O)c4ccc(Cl)cc4)ccc3[nH]2)cc1)c1ccc(Cl)cc1 | 24.8
CN1CCN(c2c3c(c(C#N)c4nc5ccccc5n24)CCC3)CC1 | -8.14
Cc1cc(NC(=O)c2cccc(C(F)(F)F)c2)n(-c2nc(-c3ccc4c(c3)OCO4)cs2)n1 | 10.5
C=C(C)CCC(C)N1CCC(N2CCC(C(=O)NCCc3ccccc3)CC2)CC1 (stereo not given) | -42.7
Cc1ccc(-c2cc(C(=O)Nc3ccc(S(=O)(=O)N4CCCCC4)cc3)[nH]n2)c(O)c1 | 2.43
COCCN(C(=O)Cc1cccs1)C(C(=O)NCc1ccc(OC)cc1)c1ccc(C(C)C)cc1 (stereo not given) | -1.94
